This is a sample that favours compounds with a hit; in the whole collection about 3.3% have one here.
Calb FLC: C. albicans growth inhibition with fluconazole, primary screen, CaCi-2 strain, Alamar Blue fluorescence; C. albicans CaCi-2 (fluconazole-resistant clinical isolate) + fluconazole, 48 h; growth inhibition, % (concentration not given with the values); 0.57% of 300,000 active;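 active = growth inhibition above about 58% in most replicates, limit read from the data, passing the limit was not always enough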;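 also: all wells also contain fluconazole at 8 µg/ml as a sub-toxic cotreatment; 0% = median of DMSO wells and 100% = median of geldanamycin control wells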
PHOSPHO1 block: PubChem AID 1565. recombinant PHOSPHO1, absorbance phosphatase assay. inhibition, % at 13.3 µM. 1.1% of 290,000 active; in the data active = inhibition above about 60%
Cl transport mod: KCC2 cotransporter modulators, thallium flux, primary screen, cell-based, HEK293 KCC2, FluoZin-2 fluorescence, MLSMR; Solute carrier family 12 member 5 (Homo sapiens), Q9H2X9; KCC2 cells, thallium flux FluoZin-2 fluorescence; B-score of Tl+ flux slope (higher = more flux/activation; lower = inhibition) at 10 µM; 2.2% of 190,000 active; AID 1456, 2008;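 active = thallium flux slope and its plate-corrected score both differing from the plate sample mean at a set confidence after two filtering rounds, in either direction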;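 also: slope of fluorescence scaled to starting intensity during 10 to 20 s after thallium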
Cardio protect: cardioprotection against H2O2-induced cell death, primary screen, uHTS, H9c2 cells, ATPLite luminescence; H9c2 cardiomyocytes, H2O2 injury protection, 2 h; protection from H2O2 cell death, % at 20 µM; 0.63% of 360,000 active; AID 588492, 2011;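 active = compounds giving at least 50% protection of heart cells from peroxide-induced death in the single-dose screen, raw or plate-pattern-corrected value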;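 also: 0% = DMSO wells with peroxide and 100% = DMSO wells without peroxide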
Efflux pump inh: inhibitors of Candida efflux pumps in yeast, primary screen, S. cerevisiae, Nile Red, multiplex | S. cerevisiae Candida pump triplex | inhibition, % at 10 µM | 0.44% of 330,000 active;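 active = plate passing quality check with inhibition over a set limit, or well fluorescence over plate mean plus 4 SD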;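 also: Nile Red retained in pooled yeast measured as flow cytometry median fluorescence; 0% = buffer negative control and 100% = Enniatin B positive control; higher means more Nile Red kept so more efflux inhibition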
The depositor's hits bear a star.

How did CCOC(=O)c1[nH]cnc1N=Nc1c(O)ccc2ccccc12 do in these assays?
Calb FLC: 3; PHOSPHO1 block: -11; Cl transport mod: -0.22; Cardio protect: 65*; Efflux pump inh: 0

What do the screens show for `CCCC(=O)NC(c1ccc(N(C)C)cc1)c1ccc2cccnc2c1O` (centres undefined)?
Calb FLC: 92*; PHOSPHO1 block: 15; Cardio protect: 29; Efflux pump inh: 0

How did C[C@@H]1CN([C@H](C)CO)C(=O)c2cc(NC(=O)Nc3cccc4ccccc34)ccc2O[C@H]1CN(C)Cc1ccc(C(F)(F)F)cc1 do in these assays?
Cardio protect: 1; Efflux pump inh: 0

How did CC(=O)N1c2ccc(S(=O)(=O)N(C)CC(=O)NC3CCCC3)cc2CC1C (centres undefined) do in these assays?
Calb FLC: 3; PHOSPHO1 block: 32; Cardio protect: -4; Efflux pump inh: 0

What do the screens show for `CC(=O)Nc1ccc(S(=O)(=O)NCCc2cc3ccc(C)c(C)c3[nH]c2=O)cc1`?
Calb FLC: -11; PHOSPHO1 block: 63*; Cardio protect: 7; Efflux pump inh: 0

Results for Cc1ccccc1Nc1nc(CSc2nnc(-c3ccoc3C)n2C)cs1 ?
Calb FLC: -4; PHOSPHO1 block: 69*; Cl transport mod: 0.099; Cardio protect: 5; Efflux pump inh: 0

Results for Cn1c(SCC(=O)N/N=C/C=C\c2ccco2)nc2ccccc21 ?
Calb FLC: 16; PHOSPHO1 block: 73*; Cardio protect: 5; Efflux pump inh: 0

How did CCn1c(-c2ccc(OC)c(OC)c2)n[nH]c1=S do in these assays?
Calb FLC: -1; PHOSPHO1 block: 5; Cl transport mod: -0.75; Cardio protect: 7; Efflux pump inh: 0

What do the screens show for `Cc1ccc(C(=O)NC(=S)Nc2ccc3c(c2)OCCO3)c(C)c1`?
Calb FLC: 3; PHOSPHO1 block: 22; Cl transport mod: 13*; Cardio protect: -8; Efflux pump inh: 0

Results for Cc1cccc(NC(=O)COc2cccc3c2CCN(C)C3=O)c1 ?
Calb FLC: 12; PHOSPHO1 block: 23; Cl transport mod: 0.55; Cardio protect: 5; Efflux pump inh: 0

What do the screens show for `Cc1occc1C(=O)NNC(=S)Nc1cccc([N+](=O)[O-])c1`?
Calb FLC: -7; PHOSPHO1 block: 88*; Cl transport mod: -0.34; Cardio protect: 6; Efflux pump inh: 0

What do the screens show for `COc1ccc(N2C(=O)c3ccc(C(=O)Nc4ccccc4OC)cc3C2=O)cc1`?
Calb FLC: -6; PHOSPHO1 block: 54; Cardio protect: 0; Efflux pump inh: 0

What do the screens show for `C[C@@H]1CN([C@H](C)CO)C(=O)c2cc(Br)cnc2O[C@H]1CN(C)C(=O)Nc1ccccc1F`?
Cardio protect: 0

How did CCC(C)(C)n1nnnc1C(c1cc2cc(C)ccc2[nH]c1=O)N1CCCC1 (centres undefined) do in these assays?
Calb FLC: -5; PHOSPHO1 block: 10; Cl transport mod: -0.015; Cardio protect: 9; Efflux pump inh: 0

How did Cc1ccc(NC(=O)c2ccc(-n3cccn3)c([N+](=O)[O-])c2)cc1 do in these assays?
Calb FLC: -16; PHOSPHO1 block: 42; Cl transport mod: -2.9; Cardio protect: -4; Efflux pump inh: 0

How did COCCCNC(=O)Cn1nc(-c2ccccc2OC)ccc1=O do in these assays?
Calb FLC: -1; PHOSPHO1 block: 29; Cl transport mod: 0.68; Cardio protect: 2; Efflux pump inh: 0

Results for COc1cccc(-c2nnc(NC(=O)c3ccco3)s2)c1 ?
Calb FLC: 30; PHOSPHO1 block: 28; Cardio protect: -8; Efflux pump inh: 0

Results for N#CC1=C(N)SC(N)=C(C#N)C1c1ccnc2ccccc12 ?
Calb FLC: 0; PHOSPHO1 block: 76*; Cl transport mod: 0.31; Cardio protect: 1; Efflux pump inh: 0

What do the screens show for `Cc1cc(/C=C2\SC(=S)NC2=O)c(C)n1C`?
Calb FLC: 18; PHOSPHO1 block: 88*; Cardio protect: -7; Efflux pump inh: 0

What do the screens show for `S=C(Nc1ccc(Cl)cc1)Nc1ccc2c(c1)OCCO2`?
Calb FLC: 81*; PHOSPHO1 block: 27; Cardio protect: 0; Efflux pump inh: 0

Results for CCC(=O)N1c2ccc(C)cc2C2=NNC(=S)NC21O (centres undefined) ?
Calb FLC: 3; PHOSPHO1 block: 19; Cl transport mod: 5.4*; Cardio protect: 2; Efflux pump inh: 0

What do the screens show for `COc1ccc(-c2nn(C)c(=O)c3ccccc23)cc1CNS(C)(=O)=O`?
Calb FLC: -6; PHOSPHO1 block: 5; Cl transport mod: -1.4; Cardio protect: 8; Efflux pump inh: 0

Results for CCN(CC)c1ccc(NC(=O)c2nc3nc(C)cc(C(F)F)n3n2)cc1 ?
Calb FLC: 14; PHOSPHO1 block: 78*; Cl transport mod: -0.56; Cardio protect: 3; Efflux pump inh: 0

How did COc1ccc(N(CC(=O)Nc2ccc3c(c2)OCO3)S(=O)(=O)c2ccccc2)c(OC)c1 do in these assays?
Calb FLC: -6; PHOSPHO1 block: -36; Cardio protect: 54*; Efflux pump inh: 0

What do the screens show for `CC(C)CC(=O)Nc1ccc2c(c1)OCO2`?
Calb FLC: -3; PHOSPHO1 block: 24; Cl transport mod: -1; Cardio protect: -2; Efflux pump inh: 0

How did CCc1cc(C(=O)Nc2nc(-c3ccccn3)cs2)sc1C do in these assays?
Cardio protect: 72*; Efflux pump inh: 0

What do the screens show for `COc1ccccc1/C=N/NC(=O)CSc1cc(C)nc2ccccc12`?
Calb FLC: -3; PHOSPHO1 block: -6; Cl transport mod: -3.1; Cardio protect: -10; Efflux pump inh: 0

Results for CC1CCN(S(=O)(=O)c2ccc(NC(=O)C3CCN(C(=O)c4ccco4)CC3)cc2)CC1 ?
Calb FLC: 4; PHOSPHO1 block: 2; Cardio protect: -13; Efflux pump inh: 0

Results for C=CCc1c(C)nc(SC)nc1Nc1ccc(C(C)=O)cc1 ?
Calb FLC: 27; PHOSPHO1 block: 74*; Cl transport mod: -1.3; Cardio protect: 13; Efflux pump inh: 0

Results for S=c1[nH]nc(-c2ccccn2)n1/N=C/c1ccc(Br)s1 ?
Calb FLC: inconclusive; PHOSPHO1 block: -15; Cl transport mod: 26*; Cardio protect: -12; Efflux pump inh: 0

How did COc1cc(C)cc2oc(=O)c(CC(=O)N3CCN(C(=O)C4COc5ccccc5O4)CC3)c(C)c12 (centres undefined) do in these assays?
Calb FLC: 5; PHOSPHO1 block: 31; Cardio protect: 47*; Efflux pump inh: 0

How did Cc1nc(SCC(=O)Nc2sccc2C(N)=O)c2c(C)c(C)sc2n1 do in these assays?
Cardio protect: 14

What do the screens show for `CNCCCOc1ccc2c(c1)CCC2`?
Calb FLC: 3; PHOSPHO1 block: -3; Cl transport mod: 2.1; Cardio protect: 5; Efflux pump inh: 0

Results for CCN(CC)c1ncnc2c1ncn2[C@H]1CN(Cc2ccc(Cl)cc2)C[C@@H](CO)O1 ?
Cardio protect: -2

High-throughput results as filed in PubChem BioAssay.
